Experimental data from PubChem BioAssay (EPA / NIEHS).
Some compounds were tested as several samples or in several runs, with calls that do not always agree. Activity calls are given as the source filed them. How the source made its calls: active means hit-call score of the fitted dose curve at least 0.9, where 1 is the maximum; inactive means score below 0.9.

What was measured:
[1] = APR_HepG2_NuclearSize_72hr: Apredica 72-hour HepG2 Assay for Nuclear Size (AID 2282925); settings: high-content imaging, actives raise or lower the signal
Procedure, shortened: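 HepG2 cells were exposed to compounds at ten concentrations from 0.39 to 200 uM (duplicate, 0.5% DMSO final) for 72 hr. After fixation in 3.7% formaldehyde, nuclei were stained with Hoechst 33342 (2 ug/mL) and imaged at 20x.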

[2] = ATG_CRE_CIS: Attagene CIS-FACTORIAL HepG2 Assay for human cAMP Responsive Element (CRE) binding protein 3 (AID 2282926); settings: HepG2 CRE cis-reporter, Attagene multiplexed mRNA; actives raise or lower the signal
Procedure, shortened: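 HepG2 cells transiently transfected with cis-element-driven multiple reporter transcription units; CRE reporter mRNA measured 24 h after dosing by RT-PCR, 6-FAM labelling, HpaI digestion and capillary electrophoresis. Bidirectional fit versus DMSO baseline.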

[3] = biological target: CCAAT/enhancer-binding protein beta (Homo sapiens) (UniProt P17676); test: ATG_C_EBP_CIS: Attagene CIS-FACTORIAL HepG2 Assay for human CCAAT/Enhancer Binding Protein (C/EBP) beta (AID 2282927); settings: HepG2 Attagene cis-factorial transcription factor reporter; actives raise or lower the signal
Procedure, shortened: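 RT-PCR/capillary electrophoresis fluorescence of reporter mRNA, 24 h post-dose, in HepG2 cells carrying transfected cis-promoter reporter units. Bidirectional curve fitting against DMSO baseline captures gain or loss of signal.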

[4] = ATG_CMV_CIS: Attagene CIS-FACTORIAL HepG2 Assay for human CMV (Internal Marker) (AID 2282928); settings: HepG2 CMV promoter reporter, transcription factor profiling; actives raise or lower the signal;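 further: endpoint acts as a background internal control marker rather than a target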
Procedure, shortened: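 Endogenous transcription factor activity read in HepG2 via transfected cis-promoter reporter units. After 24 h dosing, reporter mRNA measured by RT-PCR/capillary electrophoresis; gain or loss of signal fit relative to DMSO.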

[5] = ATG_DR4_LXR_CIS: Attagene CIS-FACTORIAL HepG2 Assay for human Liver X Receptor (LXR), DR4 submotif (AID 2282929); settings: HepG2 Attagene DR4 cis-reporter, mRNA transcription; actives raise or lower the signal
Procedure, shortened: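 DR4 cis-reporter in HepG2, 24 h exposure. Detection: RT-PCR, 6-FAM labelling, CE fragment analysis. Endpoint fitted bidirectionally, DMSO = baseline.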

[6] = biological target: Aryl hydrocarbon receptor (Homo sapiens) (UniProt P35869); test: ATG_Ahr_CIS: Attagene CIS-FACTORIAL HepG2 Assay for human Aryl Hydrocarbon Receptor (Ahr) (AID 2282930); settings: HepG2 AhR cis-factorial reporter transcription; actives raise or lower the signal
Procedure, shortened: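 HepG2 cells transiently transfected with cis-element-driven multiplexed reporter transcription units; endogenous transcription factor activity measured as reporter mRNA 24 h after dosing. RT-PCR, 6-FAM labelling, HpaI digestion, capillary electrophoresis; bidirectional fitting versus DMSO baseline.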

[7] = ATG_AP_1_CIS: Attagene CIS-FACTORIAL HepG2 Assay for human Activator Protein 1 (AP-1) (AID 2282931); settings: HepG2 Attagene cis-factorial AP-1 reporter mRNA; actives raise or lower the signal
Procedure, shortened: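 Cis-regulated reporter units transiently expressed in HepG2 report endogenous transcription-factor activity. Signal: reporter mRNA at 24 h, via RT-PCR and fluorescent capillary electrophoresis. Endpoint derived by bidirectional fitting, DMSO as negative control.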

[8] = ATG_AP_2_CIS: Attagene CIS-FACTORIAL HepG2 Assay for human Activator Protein 2 (AP-2) (AID 2282932); settings: HepG2 AP-2 cis-reporter, Attagene transcription factor profiling; actives raise or lower the signal
Procedure, shortened: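 Bidirectional curve fitting against DMSO was applied to reporter mRNA signals from HepG2 cells 24 h after dosing. Cis-promoter reporter units, transiently transfected, were read by RT-PCR plus capillary electrophoresis.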

[9] = ATG_BRE_CIS: Attagene CIS-FACTORIAL HepG2 Assay for human Bone Morphogenetic Protein (BMP) Response Element (BRE) (AID 2282933); settings: HepG2 BMP response element reporter, Attagene transcription factor profiling; actives raise or lower the signal
Procedure, shortened: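 Endogenous transcription factor activity read in transiently transfected HepG2 cells after 24 h chemical exposure. Bidirectional curve fitting against DMSO; readout is reporter transcript level by RT-PCR with capillary electrophoresis of labelled products.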

[10] = biological target: Transcription factor E2F1 (Homo sapiens) (UniProt Q01094); test: ATG_E2F_CIS: Attagene CIS-FACTORIAL HepG2 Assay for human E2F Transcription Factor 1 (AID 2282935); settings: HepG2 Attagene cis-reporter, E2F reporter RNA transcripts; actives raise or lower the signal
Procedure, shortened: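 Multiplexed cis-reporter assay: HepG2, transient transfection, 24 h dosing, mRNA quantitation by labeled RT-PCR and CE.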

[11] = ATG_E_Box_CIS: Attagene CIS-FACTORIAL HepG2 Assay for human Enhancer Box (E-box) (AID 2282936); settings: HepG2 E-box cis-reporter transcription, actives raise or lower the signal
Procedure, shortened: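 Multiplexed CIS reporter system in transiently transfected HepG2 cells measures native transcription factor activity. Reporter RNA after 24 h exposure is profiled by RT-PCR-capillary electrophoresis.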

[12] = ATG_M_61_CIS: Attagene CIS-FACTORIAL HepG2 Assay for M61 Transcription Factor (Internal Marker) (AID 2282937); settings: HepG2 Attagene CIS-FACTORIAL M61 internal marker reporter; actives raise or lower the signal
Procedure, shortened: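 Background-control endpoint: HepG2 cells with cis-regulated reporter constructs, 24 h exposure, reporter mRNA detected via fluorescent primer extension and capillary electrophoresis; values from bidirectional fitting with DMSO baseline.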

[13] = ATG_EGR_CIS: Attagene CIS-FACTORIAL HepG2 Assay for human Early Growth Response 1 (EGR1) (AID 2282938); settings: HepG2 Attagene CIS-FACTORIAL EGR reporter mRNA; actives raise or lower the signal
Procedure, shortened: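 Endpoint derived by bidirectional fitting versus DMSO vehicle. Method: cis-promoter reporter units transfected into HepG2, 24 h dosing, RNA isolation, RT-PCR with 6-FAM primer extension and HpaI digestion, then capillary electrophoresis fluorescence detection.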

[14] = ATG_M_19_CIS: Attagene CIS-FACTORIAL HepG2 Assay for M19 Transcription Factor (Internal Marker) (AID 2282939); settings: HepG2 Attagene CIS-FACTORIAL M19 internal marker reporter; actives raise or lower the signal
Procedure, shortened: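 Internal marker readout, fitted in both directions against DMSO, from HepG2 cells carrying transfected cis-element reporter constructs; RT-PCR and capillary electrophoresis of reporter mRNA after 24 h exposure.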

[15] = ATG_ERE_CIS: Attagene CIS-FACTORIAL HepG2 Assay for Estrogen Response Element (ERE) (AID 2282940); settings: HepG2 ERE cis-reporter, Attagene RNA transcript; actives raise or lower the signal
Procedure, shortened: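 After 24 h compound treatment, RNA from transfected HepG2 cells was reverse-transcribed, reporter cDNA PCR-amplified, FAM-labelled, HpaI-cut and resolved by capillary electrophoresis. ERE-driven cis reporter transcripts reflect endogenous factors; gain or loss scored against DMSO.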

[16] = ATG_Ets_CIS: Attagene CIS-FACTORIAL HepG2 Assay for human Erythroblast Transformation Specific (ETS) (AID 2282941); settings: HepG2 ETS cis-reporter transcription, actives raise or lower the signal
Procedure, shortened: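 Steps: transfect HepG2 with multiple reporter units; treat compound 24 h; isolate RNA, DNase-treat, reverse-transcribe; PCR-amplify, label with 6-FAM, digest with HpaI; separate by capillary electrophoresis. Activity fitted both directions versus DMSO.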

[17] = biological target: Hepatocyte nuclear factor 3-beta (Homo sapiens) (UniProt Q9Y261); test: ATG_FoxA2_CIS: Attagene CIS-FACTORIAL HepG2 Assay for human Forkhead box A2 (FOXA2) (AID 2282942); settings: HepG2 cis-reporter transcription factor activity, 24 h; actives raise or lower the signal
Procedure, shortened: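 Measured: reporter mRNA induction or loss in HepG2 transiently carrying multiple cis-regulated reporter units, 24 h after dosing. Quantified by RT-PCR plus capillary electrophoresis, normalised to DMSO.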

[18] = ATG_FoxO_CIS: Attagene CIS-FACTORIAL HepG2 Assay for human Forkhead box O (FoxO) (AID 2282943); settings: HepG2 Attagene cis-reporter, FoxO element, mRNA; actives raise or lower the signal
Procedure, shortened: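 HepG2 cells transiently transfected with cis-promoter-driven multiple reporter transcription units; 24 h after chemical dosing, reporter mRNA quantified by RT-PCR, fluorescent primer extension, HpaI digestion and capillary electrophoresis. Bidirectional fitting versus DMSO baseline.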

[19] = ATG_GATA_CIS: Attagene CIS-FACTORIAL HepG2 Assay for human GATA Binding Protein (AID 2282944); settings: HepG2 GATA cis-element reporter, Attagene multiplex mRNA; actives raise or lower the signal
Procedure, shortened: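 Reporter transcripts from a GATA cis-regulated unit, among multiplexed reporters in transfected HepG2 cells, were measured by RT-PCR with capillary electrophoresis after 24 h dosing. Induction or loss scored relative to DMSO.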

[20] = biological target: Retinoic acid receptor alpha (Homo sapiens) (UniProt P10276); test: ATG_DR5_RAR_CIS: Attagene CIS-FACTORIAL HepG2 Assay for human Retinoic Acid Receptor Alpha (RARE), DR5 submotif (AID 2282934); settings: HepG2 Attagene cis-factorial RARE DR5 reporter, mRNA; actives raise or lower the signal;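 on AC50: reporter responds to endogenous RAR alpha beta and gamma in HepG2 not RARA alone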
Procedure, shortened: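 HepG2 cells transiently transfected with multiplexed reporter units under cis (DR5 RARE) promoters, so endogenous transcription factor activity is measured. After 24 h compound exposure, reporter mRNA is quantified by RT-PCR with fluorescent labelling and capillary electrophoresis; bidirectional fitting versus DMSO.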

Measured: AC50

Transcription factor E2F1 (Homo sapiens), sequence (Q01094 whole entry, looked up): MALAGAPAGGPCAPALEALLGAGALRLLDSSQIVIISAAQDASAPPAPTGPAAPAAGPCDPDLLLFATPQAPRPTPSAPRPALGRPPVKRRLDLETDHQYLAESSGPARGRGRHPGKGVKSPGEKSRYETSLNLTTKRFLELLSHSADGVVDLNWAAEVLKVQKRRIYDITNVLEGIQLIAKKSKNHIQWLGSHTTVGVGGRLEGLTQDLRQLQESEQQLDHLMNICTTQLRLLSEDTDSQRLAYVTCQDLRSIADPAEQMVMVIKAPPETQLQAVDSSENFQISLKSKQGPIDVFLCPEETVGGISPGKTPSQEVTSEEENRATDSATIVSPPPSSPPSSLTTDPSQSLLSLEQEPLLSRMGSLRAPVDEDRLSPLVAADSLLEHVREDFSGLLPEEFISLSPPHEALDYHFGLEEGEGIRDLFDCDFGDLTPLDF
Retinoic acid receptor alpha (Homo sapiens), sequence (P10276 whole entry, looked up): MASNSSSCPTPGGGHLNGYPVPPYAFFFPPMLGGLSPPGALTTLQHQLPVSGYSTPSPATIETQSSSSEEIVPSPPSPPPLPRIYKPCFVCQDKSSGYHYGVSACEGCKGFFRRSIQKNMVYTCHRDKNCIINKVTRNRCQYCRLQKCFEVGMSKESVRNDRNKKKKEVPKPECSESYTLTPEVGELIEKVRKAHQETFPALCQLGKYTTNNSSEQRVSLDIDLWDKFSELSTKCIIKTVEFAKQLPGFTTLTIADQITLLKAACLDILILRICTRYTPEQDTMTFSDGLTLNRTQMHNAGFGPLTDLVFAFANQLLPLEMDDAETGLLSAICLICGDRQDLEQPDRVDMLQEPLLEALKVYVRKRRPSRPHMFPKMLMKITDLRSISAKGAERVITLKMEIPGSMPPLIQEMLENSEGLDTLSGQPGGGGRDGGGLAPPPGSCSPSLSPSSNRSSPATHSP
Aryl hydrocarbon receptor (Homo sapiens), sequence (P35869 whole entry, looked up): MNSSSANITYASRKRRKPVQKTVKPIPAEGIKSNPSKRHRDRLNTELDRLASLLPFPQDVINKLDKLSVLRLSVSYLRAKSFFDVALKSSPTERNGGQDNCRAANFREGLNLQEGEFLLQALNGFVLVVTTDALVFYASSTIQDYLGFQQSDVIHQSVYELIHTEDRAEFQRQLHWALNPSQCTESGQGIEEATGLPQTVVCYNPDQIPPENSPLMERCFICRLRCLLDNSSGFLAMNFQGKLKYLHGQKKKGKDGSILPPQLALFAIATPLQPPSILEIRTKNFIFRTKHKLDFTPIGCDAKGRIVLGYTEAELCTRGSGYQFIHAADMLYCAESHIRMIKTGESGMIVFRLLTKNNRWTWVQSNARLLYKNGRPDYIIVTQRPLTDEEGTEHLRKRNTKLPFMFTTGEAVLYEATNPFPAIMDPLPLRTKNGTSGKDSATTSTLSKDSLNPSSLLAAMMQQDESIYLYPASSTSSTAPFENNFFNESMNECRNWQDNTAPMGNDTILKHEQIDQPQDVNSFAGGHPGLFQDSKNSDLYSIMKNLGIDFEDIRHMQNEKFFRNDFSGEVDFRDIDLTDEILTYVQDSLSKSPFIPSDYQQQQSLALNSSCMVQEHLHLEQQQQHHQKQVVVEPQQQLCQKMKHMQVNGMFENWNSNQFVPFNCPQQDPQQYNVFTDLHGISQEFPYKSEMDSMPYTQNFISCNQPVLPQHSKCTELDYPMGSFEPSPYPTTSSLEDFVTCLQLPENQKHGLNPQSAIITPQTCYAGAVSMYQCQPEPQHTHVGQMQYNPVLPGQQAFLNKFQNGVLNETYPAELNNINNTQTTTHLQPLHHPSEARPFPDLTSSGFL
Hepatocyte nuclear factor 3-beta (Homo sapiens), sequence (Q9Y261 whole entry, looked up): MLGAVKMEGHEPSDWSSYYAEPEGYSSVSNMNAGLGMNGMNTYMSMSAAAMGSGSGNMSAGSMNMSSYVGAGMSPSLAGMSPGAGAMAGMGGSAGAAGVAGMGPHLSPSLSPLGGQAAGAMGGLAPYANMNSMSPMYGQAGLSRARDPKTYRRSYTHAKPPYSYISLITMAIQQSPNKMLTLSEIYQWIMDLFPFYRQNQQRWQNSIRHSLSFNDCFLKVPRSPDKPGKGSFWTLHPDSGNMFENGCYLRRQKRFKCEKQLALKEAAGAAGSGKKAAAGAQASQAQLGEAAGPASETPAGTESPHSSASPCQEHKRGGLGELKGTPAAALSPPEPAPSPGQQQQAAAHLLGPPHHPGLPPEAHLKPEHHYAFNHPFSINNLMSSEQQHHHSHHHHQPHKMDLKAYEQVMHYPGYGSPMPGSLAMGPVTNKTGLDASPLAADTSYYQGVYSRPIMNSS
CCAAT/enhancer-binding protein beta (Homo sapiens), sequence (P17676 whole entry, looked up): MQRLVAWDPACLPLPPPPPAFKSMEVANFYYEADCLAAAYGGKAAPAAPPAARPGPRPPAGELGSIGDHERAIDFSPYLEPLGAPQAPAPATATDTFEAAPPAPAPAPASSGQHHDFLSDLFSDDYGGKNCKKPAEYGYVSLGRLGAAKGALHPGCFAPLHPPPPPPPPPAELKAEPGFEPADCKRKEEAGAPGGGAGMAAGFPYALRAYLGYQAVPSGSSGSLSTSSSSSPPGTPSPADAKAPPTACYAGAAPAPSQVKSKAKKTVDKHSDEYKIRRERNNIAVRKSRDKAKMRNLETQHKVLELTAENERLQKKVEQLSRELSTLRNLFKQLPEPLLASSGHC

CCCCCCCCCCCCCCCCOS(=O)(=O)O
active: [5] 24.5 µM | [7] 28.5 µM | [11] 25.8 µM
not listed: [20]
inactive: all other assays above

C[C@@H](Oc1ccc(CNC(=O)c2cccnc2Oc2ccc3c(c2)OCO3)c(F)c1)C(=O)O
not listed: [20]
inactive: all other assays above

CC1(C)C(=O)N(Cl)C(=O)N1Cl
not listed: [20]
inactive: all other assays above

c1ccc2ncccc2c1
active: [6] 41.9 µM
not listed: [13] | [20]
inactive: all other assays above

CCCOc1ccc(S(=O)(=O)N2CCN(CC)CC2)cc1-c1nc2c(CC)n(Cc3ccccn3)nc2c(=O)[nH]1
active: [5] 150 µM
not listed: [13]
inactive: all other assays above

NNC(=O)c1ccncc1
active: [15] 26.6 µM
not listed: [20]
inactive: all other assays above

Cc1nccn1-c1ccc(Sc2cccc(C3(C(N)=O)CCOCC3)c2)cc1
active: [2] 1.67 µM | [3] 1.94 µM | [4] 0.93 µM | [8] 8.08 µM | [20] 1.83 µM | [13] 4.56 µM | [16] 4.05 µM | [18] 3.15 µM
inactive: all other assays above

CCn1nc(C)c2c1C(=O)NCC(c1ccc(O)cc1)=N2
not listed: [20]
inactive: all other assays above

O=S(=O)(O)c1ccc(N=Nc2c(O)ccc3cc(S(=O)(=O)O)ccc23)cc1
not listed: [13]
inactive: all other assays above

CCCCCCCCCC
active: [19] 0.033 µM
not listed: [13] | [20]
inactive: all other assays above

OCc1ccccc1
not listed: [13]
inactive: all other assays above

OCC(CO)(CO)CO
active: [15] 100 µM
inactive: [1] | [2] | [3] | [4] | [5] | [6] | [7] | [8] | [9] | [20] | [10] | [11] | [12] | [14] | [15] | [16] | [17] | [18] | [19]

CC(C)C(=O)Nc1ccc([N+](=O)[O-])c(C(F)(F)F)c1
active: [1] 111 µM | [6] 135 µM | [7] 23.5 µM | [9] 65.1 µM
inactive: all other assays above
